{"source": "ChEMBL document CHEMBL2218924", "about": "“A broad activity screen in support of a chemogenomic map for kinase signalling research and drug discovery” (Biochem J, 2013)", "data": [{"target": "Ribosomal protein S6 kinase beta-1 (Homo sapiens) (UniProt P23443)", "sequence (P23443 whole entry, looked up)": "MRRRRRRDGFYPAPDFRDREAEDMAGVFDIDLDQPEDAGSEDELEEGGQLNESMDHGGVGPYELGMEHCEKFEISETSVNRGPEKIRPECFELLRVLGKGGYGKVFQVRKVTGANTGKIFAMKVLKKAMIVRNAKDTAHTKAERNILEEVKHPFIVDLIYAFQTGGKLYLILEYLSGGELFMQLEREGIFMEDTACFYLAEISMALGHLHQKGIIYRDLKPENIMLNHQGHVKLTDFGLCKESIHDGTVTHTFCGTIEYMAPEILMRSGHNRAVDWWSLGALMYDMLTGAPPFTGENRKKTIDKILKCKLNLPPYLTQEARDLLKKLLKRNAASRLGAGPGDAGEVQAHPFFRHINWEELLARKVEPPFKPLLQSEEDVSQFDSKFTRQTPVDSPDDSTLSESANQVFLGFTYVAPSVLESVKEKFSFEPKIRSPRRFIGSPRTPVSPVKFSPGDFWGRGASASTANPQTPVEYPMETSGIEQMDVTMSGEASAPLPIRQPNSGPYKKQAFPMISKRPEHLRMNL", "conditions": "at 1 µM", "units": {"residual activity": "%"}, "values": [{"smiles": "O=C1Nc2ccc(Cl)cc2/C1=C/c1cc(Cl)c(O)c(Cl)c1", "residual activity": 60}, {"smiles": "Cn1sc(=O)n(Cc2ccccc2)c1=O", "residual activity": 67}, {"smiles": "Fc1ccc(-c2nc3n(c2-c2ccncc2)CCS3)cc1", "residual activity": 92}, {"smiles": "O=C(Nc1ccc(Cl)cc1)c1ccccc1NCc1ccncc1", "residual activity": 135}, {"smiles": "O=c1c(-c2ccc(F)cc2)c(-c2ccncc2)[nH]n1-c1ccc(Cl)cc1", "residual activity": 129}, {"smiles": "COc1ccc(Cl)cc1NC(=O)Nc1cc(C)nc2ccccc12", "residual activity": 97}, {"smiles": "Nc1nccc(-c2c(-c3ccc(F)cc3)ncn2C2CCNCC2)n1", "residual activity": 74}, {"smiles": "O=C1Nc2ccccc2/C1=C\\c1c(Cl)[nH]c2ccccc12", "residual activity": 87}, {"smiles": "CCCCc1c(-c2ccc(O)cc2)[nH]c2nccnc12", "residual activity": 88}, {"smiles": "NC(=O)c1cccc(-c2cc(Nc3ccc(OC(F)(F)F)cc3)ncn2)c1", "residual activity": 97}, {"smiles": "O=C1NC(=O)C(c2cn(CCCO)c3ncccc23)=C1c1cnccn1", "residual activity": 91}, {"smiles": "O=C(NC(NC(=S)Nc1ccc(F)c([N+](=O)[O-])c1)C(Cl)(Cl)Cl)C(c1ccccc1)c1ccccc1", "note": "(centres undefined)", "residual activity": 141}, {"smiles": "c1ccc(-c2cnc(Nc3ccc(OCCN4CCCC4)cc3)s2)cc1", "residual activity": 61}, {"smiles": "Nc1n[nH]c2nc3ccccc3nc12", "residual activity": 78}, {"smiles": "CC(C)(C)c1nc2c3ccc(F)cc3c3c(=O)[nH]ccc3c2[nH]1", "residual activity": 47}, {"smiles": "CC(C)N(CCC(=O)c1ccc2ccccc2c1)Cc1ccccc1", "residual activity": 77}, {"smiles": "O=C1NC(=O)C(c2cn(CCCn3ccnc3)c3ccccc23)=C1Nc1ccccc1", "residual activity": 23}, {"smiles": "O=C(c1cc2cc(O)ccc2[nH]1)c1cc2cc(O)ccc2[nH]1", "residual activity": 73}]}, {"target": "Ribosomal protein S6 kinase beta-1 (Homo sapiens) (UniProt P23443)", "conditions": "at 10 µM", "units": {"residual activity": "%"}, "values": [{"smiles": "O=C1Nc2ccc(Cl)cc2/C1=C/c1cc(Cl)c(O)c(Cl)c1", "residual activity": 40}, {"smiles": "Cn1sc(=O)n(Cc2ccccc2)c1=O", "residual activity": 57}, {"smiles": "Fc1ccc(-c2nc3n(c2-c2ccncc2)CCS3)cc1", "residual activity": 62}, {"smiles": "O=C1C(Cl)=C(N2C(=O)CCC2=O)C(=O)c2ccccc21", "residual activity": 67}, {"smiles": "COc1ccc(Cl)cc1NC(=O)Nc1cc(C)nc2ccccc12", "residual activity": 62}, {"smiles": "CCCCc1c(-c2ccc(OC)cc2)[nH]c2nccnc12", "residual activity": 70}, {"smiles": "Nc1nccc(-c2c(-c3ccc(F)cc3)ncn2C2CCNCC2)n1", "residual activity": 49}, {"smiles": "O=C1Nc2ccccc2/C1=C\\c1c(Cl)[nH]c2ccccc12", "residual activity": 54}, {"smiles": "CCCCc1c(-c2ccc(O)cc2)[nH]c2nccnc12", "residual activity": 54}, {"smiles": "O=c1cc(N2CCOCC2)oc2c(-c3ccccc3)cccc12", "residual activity": 63}, {"smiles": "NC(=O)c1cccc(-c2cc(Nc3ccc(OC(F)(F)F)cc3)ncn2)c1", "residual activity": 74}, {"smiles": "O=C1NC(=O)C(c2cn(CCCO)c3ncccc23)=C1c1cnccn1", "residual activity": 76}, {"smiles": "O=C(NC(NC(=S)Nc1ccc(F)c([N+](=O)[O-])c1)C(Cl)(Cl)Cl)C(c1ccccc1)c1ccccc1", "note": "(centres undefined)", "residual activity": 99}, {"smiles": "c1ccc(-c2cnc(Nc3ccc(OCCN4CCCC4)cc3)s2)cc1", "residual activity": 52}, {"smiles": "Nc1n[nH]c2nc3ccccc3nc12", "residual activity": 47}, {"smiles": "O=S(=O)(c1cccc2cnccc12)N1CCCNCC1", "residual activity": 25}, {"smiles": "CC(C)(C)c1nc2c3ccc(F)cc3c3c(=O)[nH]ccc3c2[nH]1", "residual activity": 44}, {"smiles": "N#C/C(=C\\c1ccc(O)c(O)c1)C(=O)NCc1ccccc1", "residual activity": 65}, {"smiles": "CC(C)N(CCC(=O)c1ccc2ccccc2c1)Cc1ccccc1", "residual activity": 53}, {"smiles": "O=C1NC(=O)C(c2cn(CCCn3ccnc3)c3ccccc23)=C1Nc1ccccc1", "residual activity": 6}, {"smiles": "O=C(c1cc2cc(O)ccc2[nH]1)c1cc2cc(O)ccc2[nH]1", "residual activity": 18}]}]}
